Experimental findings from PubChem BioAssay (NCI) are described below.

Compounds without any hit were thinned out: in the full panel of roughly 83,000, 20% have a hit.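 Interpretation: 100, growth as untreated; towards 0, rising growth inhibition; 0, no net growth; 0 to -100, cell death. Compounds scoring below 10 were considered active.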 A number with no mark means an inactive call. The source made the active and inactive calls.

The test system of this test is MDA-MB-468 breast. In words: NCI-60 one-dose screen, 48 h (100 = growth as untreated, 0 = no growth, -100 = all killed). Particulars: 10 µM unless noted.
On to `CC(=O)NCCCS(=O)(=O)O`, for which the growth was 113%.
As to `CCN(CC)CCCC(C)N/C(=C1\C(=O)NC(=O)\C1=C(/NC(C)CCCN(CC)CC)c1cccc(OC)c1)c1cccc(OC)c1` (stereo not given), the growth was -42.6% (active).
For the compound `Nc1cc(Br)c(-c2nn3c(CCC(=O)c4nc5ccccc5[nH]4)nnc3s2)c(Br)c1`, the growth was 91.8%.
Regarding `Cn1c(N)c(N=Cc2ccccc2)c(=O)n(C)c1=O`, the growth is 117%.
To `O=c1c2cc(F)ccc2sc2c(NCCN3CCCC3)nc3ccccc3c12` belongs 65.8%; to `CCOC(=O)c1c(N)c(C#N)cn1-c1cc(OC)c(OC)c(OC)c1`, 103%.
Turning to `CC(=O)c1ccc(NCn2nc(-c3ccc(Cl)cc3)oc2=S)cc1`, the growth is 100%.
As for `O=C1C2=C(CCN(Cc3ccccc3)C2)N2CCN=C2N1Cc1ccc(F)cc1F`, the growth is 5.49% (active).
The same measure for `CNC(=O)c1cc(Oc2ccc3c(c2)sc2nc(-c4ccc(Cl)c(C(F)(F)F)c4)cn23)ccn1`: 5.6% (active); for `Cn1ccnc1C(=O)/C=C/c1ccc(CC(=O)NC2CCCCC2)cc1`: -6.65% (active); for `CN(C)c1ccc([C@@H](C(=O)Nc2cccc([N+](=O)[O-])c2)N(C(=O)c2cc3ccccc3[nH]2)c2cccc([N+](=O)[O-])c2)cc1`: 97.8%.
The same measure for `NNc1ncccn1`: 102%.
The same measure for `Cn1c2ccccc2c2c3c(c4c5ccc(Br)cc5oc4c21)C(=O)N(O)C3=O`: 46.2%; for `O=C(NCc1ccccc1)C(Cl)Cl`: 85.2%; for `COc1cc2cc(Oc3ccc(NC(=O)Nc4ccc(F)c(C(F)(F)F)c4)cc3)c(C)nc2cc1OCCN(C)C`: 93.4%.
Regarding `Cc1cc(NCc2cc(Nc3ccnc4cc(Cl)ccc34)ccc2F)nc(N2CCN(c3ccccc3)CC2)n1`, the growth was 30.2%.
To `COc1ccc(C2c3ccc4ccccc4c3Oc3nc(C)[nH]c(=O)c32)cc1` (stereo not given) belongs 111%; to `Clc1cc(Cl)cc(Nc2ccc3cc(OCCCN4CCOCC4)ccc3n2)c1`, 40.9%.
As to `COCCn1cc(-c2nc(-c3cccnc3)cs2)c2cc(F)ccc21`, the growth is 100%.
Consider `CCOC(=O)c1cccc(NC2=C(Cl)C(=O)c3nc(C)ccc3C2=O)c1`, for which the growth was -33.4% (active).
The same measure for `O=C(NCCCNc1cc(-c2cn(-c3ccccc3)nc2-c2cccc(O)c2)ccn1)c1ccccc1`: -61% (active).
To `Oc1ccc(CSc2nnc(-c3ccc(Oc4ccccc4)cc3)n2-c2ccccc2)c2cccnc12` belongs -2% (active).
As for `Nc1ccc(-c2ccc(-c3ccccc3N)c3[nH]c4ccccc4c23)cc1`, the growth is -5.32% (active).
The same measure for `CN1CCN(c2ccc(NC(=O)c3cncnc3Nc3ccc(OCc4ccccn4)c(Cl)c3)cc2)CC1`: 38.1%; for `Cn1cc(-c2noc(C(=O)c3cn(C)c4ncc(Br)cc34)n2)c2ccccc21`: 111%; for `CS(=O)(=O)Nc1cccc(-c2ccc3ncnc(Nc4cncc(Cl)c4)c3c2)c1`: -39.5% (active).
As to `Cc1cc2c(cc1C)[n+](Cc1ccc3ccccc3n1)cn2Cc1ccc2ccccc2n1`, the growth was -35.5% (active).
The same measure for `COc1cc(Nc2nc(NCCN)nc3cc[nH]c(=O)c23)cc(OC)c1`: 3.37% (active).
To `COc1ccccc1NCc1cccn1Cc1ccc(F)cc1` belongs 82.6%; to `O=[N+]([O-])c1cnc(Sc2ccncn2)s1`, -63.7% (active).
To `O=C(CSc1nnc(-c2cccnc2SCc2ccccc2)o1)Nc1nc(Cl)cc(Cl)n1` belongs 98.8%.
Take `FC(F)(F)Oc1ccc2c(c1)C[C@H]1C[C@@H](c3ccoc3)N2O1`: the growth was 118%.
Turning to `Oc1c(CN2CCC(N3CCCCC3)CC2)cc(Cc2cc(CN3CCC(N4CCCCC4)CC3)c(O)c3ncccc23)c2cccnc12`, the growth was -39.2% (active).
Consider `O=C(NCN1C(=O)c2cccc3cccc(c23)C1=O)N1CCC(Cc2ccccc2)CC1`, for which the growth is 101%.
The same measure for `Cc1ccc(Cc2cnc(NC(=O)c3cc(C)oc3C)s2)cc1`: 31.5%.
As to `C/C(=C(/c1ccc(O)cc1)c1ccc(OCCN2CCCCCC2)cc1)c1ccccc1`, the growth is 31.8%.
In the case of `O=S(=O)(Nc1ccsc1-c1nc(-c2ccccc2)no1)c1cc(Cl)cc(Cl)c1`, the growth is 88.6%.
To `CN1CCN(Cc2ccc(NC(=O)c3[nH]ncc3Nc3ccnc4ccsc34)cc2)CC1` belongs 18.5%; to `COc1ccc(Cn2c(C(N)=O)cc3c2-c2nc(N)ncc2CCC3)cc1`, 82.1%.
Regarding `COc1cc(NC(=O)c2cncnc2Nc2ccc3c(ccn3Cc3cccc(F)c3)c2)cc(OC)c1`, the growth is 42.8%.
